Source: PubChem BioAssay
PvdQ acylase: blocks Pseudomonas aeruginosa PvdQ acylase activity; purified PvdQ acylase, fluorescence plate reader; inhibition, % at 10 µM; hit rate 0.063% among 340,000; in the data active = inhibition above about 30%, passing the limit was not always enough;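 also: 0% = vehicle neutral wells and 100% = reference inhibitor wells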
dFosB activator: activators of mouse delta FosB homodimer; P13346; purified delta FosB, TAMRA-CDK5 oligo fluorescence polarization; percent of positive-control signal above neutral wells; activation, % at 25 µM; hit rate 0.99% among 340,000;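 active = mean activation above about 17%, with every replicate also reaching it, limit read from the data, passing the limit was not always enough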
Target sequence (P13346 whole entry, looked up): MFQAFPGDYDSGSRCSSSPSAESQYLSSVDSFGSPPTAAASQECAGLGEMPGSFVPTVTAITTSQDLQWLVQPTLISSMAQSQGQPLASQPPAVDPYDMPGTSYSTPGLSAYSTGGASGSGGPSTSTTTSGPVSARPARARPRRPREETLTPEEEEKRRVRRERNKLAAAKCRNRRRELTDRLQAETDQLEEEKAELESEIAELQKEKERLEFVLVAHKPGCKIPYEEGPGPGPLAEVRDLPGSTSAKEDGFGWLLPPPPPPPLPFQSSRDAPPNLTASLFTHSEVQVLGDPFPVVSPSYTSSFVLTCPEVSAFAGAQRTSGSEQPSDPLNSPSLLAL
SIRT5 inh: blocks human SIRT5 desuccinylation of peptide. Q9NXA8. Purified SirT5, succinyl-peptide AMC, trypsin-coupled fluorescence. inhibition, % at 15 µM. hit rate 1.1% among 330,000; in the data active = inhibition above about 15%
FGF22 binding-1: FGF22 (human) thermal shift binding; Q9HCT0; recombinant FGF22 thermal shift, SYPRO orange fluorescence; percent of sucrose octasulfate shift, DMSO zero; activity (Tm shift, normalised), % at 9.99 µM; hit rate 1.5% among 340,000;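 active = mean Tm shift, scaled 0 neutral to 100 positive control, at about 1.3% or above, every replicate too, limit read from the data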
Target sequence (Q9HCT0 whole entry, looked up): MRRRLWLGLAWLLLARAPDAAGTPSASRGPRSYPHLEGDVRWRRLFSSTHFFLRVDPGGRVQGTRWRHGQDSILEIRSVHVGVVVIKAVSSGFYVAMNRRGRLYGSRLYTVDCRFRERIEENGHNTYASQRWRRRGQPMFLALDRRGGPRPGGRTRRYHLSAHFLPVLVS
CDK5 inh: CDK5/p35 (human) kinase inhibition; Q00535+Q15078; Recombinant CDK5/p35, ADP-Glo luminescence, 60 min; inhibition, % at 10 µM; hit rate 0.01% among 330,000;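 active = highest replicate inhibition of at least 50% and at least 75% of replicates reaching 50%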;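 also: plate controls were DMSO neutral control for no effect and GW8510 at 10 µM for full effect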
PglD DTNB: blocks C. jejuni PglD acetyltransferase activity; inhibition, % at 12.5 µM; hit rate 0.098% among 360,000; purified PglD enzyme, DTNB colorimetric CoA detection; in the data active = inhibition above about 16%, passing the limit was not always enough
FGF22 binding-2: binders of human FGF22 by thermal shift | recombinant FGF22 thermal shift, SYPRO orange fluorescence | hit rate 2% among 1,000 | shares compounds with FGF22 binding-1 | thermal shift activity, °C (ΔTm) at 38 µM;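 active = fitted rise in melting shift crosses a set limit at or below the top valid dose tested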
FGF22 TSA: FGF22 (human) binding by thermal shift; Thermal shift assay, SYPRO orange, melting temperature shift; 50 tested, under 10 active; Tm shift (activity), % at 38 µM; shares compounds with FGF22 binding-1;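 active = compounds whose fitted dose curve of melting temperature shift rises past a set threshold within the tested doses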
TSA no protein: shows thermal shift signal without protein, FGF22 counter-screen. compound-only SYPRO orange thermal shift counter-screen, no protein. AID 743019. AC50, µM (titrated, usually from 38 µM). shares compounds with FGF22 binding-1. hit rate 2% among 1,000;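 active = rising signal whose fitted curve reaches the 0.54 level within the top valid dose, showing a melting point, actives reach about 13 µM in these data; inactive = the rest, including activity in the opposite direction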; also: value is where the raw curve crosses a fixed level and not half-maximal
* marks the source's active call; other numbers are inactive results; i = inactive; · = not tested or not shown; [ ] = another dose, or the depositor's remark. A selection: hits, their analogues and other compounds. The true share with any hit is near 2.8%.

SMILES	PvdQ acylase	dFosB activator	SIRT5 inh	FGF22 binding-1	CDK5 inh	PglD DTNB	FGF22 binding-2	TSA no protein	others
CC(C)C[C@@H](CN(C)N=O)N(C[C@H](Cc1ccccc1)N(CCc1ccccc1)N=O)N=O	-5	-18	10	1.6*	0	5	0.029	i
C[C@@H]1CN([C@H](C)CO)C(=O)c2cc(C#Cc3ccncc3)cnc2O[C@H]1CN(C)CC1CCCC1	·	·	-6	0	·	-3	·	·
CC(=O)Nc1ccc(N/C=C2/CCCC2=O)cc1	-13	9	0	0	-7	-4	·	·
CCCC(=O)Nc1ccc(Cl)c(NC(=O)c2ccco2)c1	9	-9	·	·	0	-5	·	·
CCCC(=O)N1CCC2(CC1)CN(S(=O)(=O)c1ccc(C)cc1)[C@H](CO)c1[nH]c3cc(OC)ccc3c12	·	·	5	0	·	·	·	·
COc1ccc(NC(=O)N(C)C[C@@H]2Oc3ccc(NS(C)(=O)=O)cc3CC(=O)N([C@@H](C)CO)C[C@H]2C)cc1	·	·	0	16*	·	-5	0.14[42 µM]	i
Cc1ccc(N2CC(C(=O)Nc3c(C)n(C)n(-c4ccccc4)c3=O)CC2=O)cc1 (configuration not stated)	-16	10	0	0	-1	·	·	·
O=C(COC(=O)c1n[nH]c2ccccc12)Nc1ccccc1F	-9	3	-4	0	-1	2	·	·
CC(C)C#Cc1cnc2c(c1)C(=O)N([C@@H](C)CO)C[C@H](C)[C@H](CN(C)C(=O)c1cnccn1)O2	·	·	3	1.3*	·	10	0.16[42 µM]	i
COCC(=O)N(C)C[C@@H]1Oc2cc(C#C[C@H](C)O)ccc2S(=O)(=O)N([C@@H](C)CO)C[C@H]1C	·	·	0	36*	·	8	0.021[42 µM]	i
Cc1nc(NC(=O)c2ccc(F)cc2)sc1C(=O)Nc1ccc2c(c1)CCC2	2	-5	·	·	1	-2	·	·
COc1cc(NC(=O)c2cccs2)c(OC)cc1NC(=O)Nc1ccc(F)cc1	2	-6	-4	1.4*	0	-5	-0.01	i
CCO[C@@H]1OC(C(=O)N2CCN(Cc3ccc4c(c3)OCO4)CC2)=C[C@H](c2ccccc2)[C@H]1CCCO	·	·	2	0	·	0	·	·
CCCc1cc(=O)[nH]c(SCC(=O)Nc2ccccc2C#N)n1	-30	-7	·	·	-1	6	·	·
CC(=O)Nc1cccc(C(=O)N/N=C/c2c[nH]c3ccccc23)c1	-5	-4	5	3.8*	1	-7	·	i	FGF22 TSA=0
CCC(=O)Nc1ccc2c(c1)C(=O)N(C)C[C@H](OC)[C@@H](C)CN(C(=O)C1CC1)[C@@H](C)CO2	·	·	-4	0	·	3	·	·
C[C@H]1CN([C@@H](C)CO)C(=O)Cc2cc(NS(=O)(=O)c3ccc(F)cc3)ccc2O[C@H]1CN(C)CC1CCCCC1	·	·	17*	12*	·	1	0.12	i
Cn1c(=O)c2c(-c3ccccc3)n(-c3cc(Cl)c([N+](=O)[O-])cc3O)cc2n(C)c1=O	·	·	1	1.6*	·	3	·	i
COc1ccc(C(=O)Nc2nc(CC(=O)NCCc3ccccc3)cs2)cc1	-2	-10	-11	2.2*	0	·	-0.006	i
C[C@@H]1CCCCO[C@H](CN(C)Cc2ccc3c(c2)OCO3)[C@@H](C)CN([C@@H](C)CO)C(=O)c2cc(NS(C)(=O)=O)ccc2O1	·	·	6	-1	·	-5	·	·
CC(C)NC(=O)N[C@H]1CC[C@@H](CC(=O)O)O[C@@H]1CO	·	·	1	1.5*	·	5	0.097[42 µM]	i
COc1ccc(NC(=O)N[C@H]2CC[C@H](CCNS(=O)(=O)c3ccccc3F)O[C@H]2CO)cc1	·	·	-1	0	·	2	·	·
O=C(N/N=C/c1c[nH]c2ccccc12)c1ccc(O)c(O)c1	4	0	5	2.4*	0	6	-0.034	i	FGF22 TSA=0
COc1cc(CNCCc2c[nH]c3ccccc23)ccc1OCc1ccc(F)cc1	14	9	·	·	1	-2	·	·
NS(=O)(=O)c1ccc(NC(=O)COC(=O)CCC2CCCC2)cc1	-6	3	-4	0	-2	-5	·	·
SMILES	PvdQ acylase	dFosB activator	SIRT5 inh	FGF22 binding-1	CDK5 inh	PglD DTNB	FGF22 binding-2	TSA no protein	others
COc1ccc(NS(=O)(=O)c2ccc(Cl)c(N)c2)cc1Br	10	-1	-2	1.3*	-1	0	-0.06	i
Oc1cc(O)cc(-c2cc3ccc(O)cc3o2)c1	-5	9	·	2.1*	4	-2	0.007	i
O=C(CCN1C(=O)/C(=C/c2ccc(Cl)cc2)SC1=S)NC1C=CS(=O)(=O)C1 (configuration not stated)	13	-7	4	0	0	-4	·	·
CC(C)c1cn(CC[C@@H]2CC[C@@H](NC(=O)C3CCOCC3)[C@@H](CO)O2)nn1	·	·	-5	·	·	·	·	·
O=C(Nc1ccc(Cl)cc1)N[C@@H]1CC[C@@H](CCNS(=O)(=O)c2ccccc2F)O[C@H]1CO	·	·	0	1.6*	·	0	0.11[42 µM]	i	FGF22 TSA=0
Cc1cccc(NC(=O)Nc2ccc(S(N)(=O)=O)cc2)c1	·	·	3	1.7*	·	-3	0.096	11µM*
Cc1ccccc1NC(=O)c1ccc(F)c(S(=O)(=O)NCC2CCCO2)c1 (configuration not stated)	1	-3	-1	0	·	·	·	·
CNC[C@H]1OCCCC[C@H](C)Oc2ccc(NS(=O)(=O)c3ccc(F)cc3)cc2C(=O)N([C@@H](C)CO)C[C@H]1C	·	·	2	0	·	5	·	·
O=S(=O)(c1cccc2cccnc12)N1CCN(Cc2ccccc2)CC1	9	-6	1	1.4*	2	·	0.17	i
CCOC(=O)C1CCN(C(=O)CNC(=O)c2nn(-c3ccc(OC)cc3OC)c(=O)c3ccccc23)CC1	13	-11	-3	1.6*	12	3	0.054	i
CC(C)CC#Cc1ccc2c(c1)O[C@@H](CN(C)S(=O)(=O)c1ccc(F)cc1)[C@@H](C)CN([C@H](C)CO)S2(=O)=O	·	·	0	0	·	1	·	·
O=C(C[C@@H]1C[C@@H]2c3cc(NC(=O)C4CCOCC4)ccc3O[C@@H]2[C@H](CO)O1)NCCc1ccccc1	·	·	2	-1	·	0	·	·
O=C(Cc1n[nH]c(=O)[nH]c1=O)N/N=C/c1c(O)ccc2ccccc12	9	5	2	1.4*	1	·	·	10µM*
CN1C(=O)c2cc(NC(=O)Cc3ccccc3)ccc2OC[C@@H]2O[C@H](CC(=O)O)CC[C@H]21	·	·	-4	1.4*	·	-3	0.054	i
CCOC(=O)c1c(C)[nH]c(C)c1C(=O)COC(=O)c1cc2ccccc2cc1OC	8	3	·	·	0	-2	·	·
